According to the supplement of paper PMC11732987, “Enantioselective OTUD7B fragment discovery through chemoproteomics screening and high-throughput optimisation” (Communications Chemistry, 2025):

Columns and labels:
Test in all cases: log2 ratio of Biotin-Ahx-Ub-VS probe labelling (fragment/DMSO); higher = less target engagement (more negative = stronger competition), active = hit call of the paper (q ≤ 0.05, log2 ratio ≤ -1)
Details in all cases: compound concentration: 200 uM; treatment time: 3 h
[1] = molecular target: T1, USP42 (UniProt Q9H9J4)
T1 sequence (whole entry): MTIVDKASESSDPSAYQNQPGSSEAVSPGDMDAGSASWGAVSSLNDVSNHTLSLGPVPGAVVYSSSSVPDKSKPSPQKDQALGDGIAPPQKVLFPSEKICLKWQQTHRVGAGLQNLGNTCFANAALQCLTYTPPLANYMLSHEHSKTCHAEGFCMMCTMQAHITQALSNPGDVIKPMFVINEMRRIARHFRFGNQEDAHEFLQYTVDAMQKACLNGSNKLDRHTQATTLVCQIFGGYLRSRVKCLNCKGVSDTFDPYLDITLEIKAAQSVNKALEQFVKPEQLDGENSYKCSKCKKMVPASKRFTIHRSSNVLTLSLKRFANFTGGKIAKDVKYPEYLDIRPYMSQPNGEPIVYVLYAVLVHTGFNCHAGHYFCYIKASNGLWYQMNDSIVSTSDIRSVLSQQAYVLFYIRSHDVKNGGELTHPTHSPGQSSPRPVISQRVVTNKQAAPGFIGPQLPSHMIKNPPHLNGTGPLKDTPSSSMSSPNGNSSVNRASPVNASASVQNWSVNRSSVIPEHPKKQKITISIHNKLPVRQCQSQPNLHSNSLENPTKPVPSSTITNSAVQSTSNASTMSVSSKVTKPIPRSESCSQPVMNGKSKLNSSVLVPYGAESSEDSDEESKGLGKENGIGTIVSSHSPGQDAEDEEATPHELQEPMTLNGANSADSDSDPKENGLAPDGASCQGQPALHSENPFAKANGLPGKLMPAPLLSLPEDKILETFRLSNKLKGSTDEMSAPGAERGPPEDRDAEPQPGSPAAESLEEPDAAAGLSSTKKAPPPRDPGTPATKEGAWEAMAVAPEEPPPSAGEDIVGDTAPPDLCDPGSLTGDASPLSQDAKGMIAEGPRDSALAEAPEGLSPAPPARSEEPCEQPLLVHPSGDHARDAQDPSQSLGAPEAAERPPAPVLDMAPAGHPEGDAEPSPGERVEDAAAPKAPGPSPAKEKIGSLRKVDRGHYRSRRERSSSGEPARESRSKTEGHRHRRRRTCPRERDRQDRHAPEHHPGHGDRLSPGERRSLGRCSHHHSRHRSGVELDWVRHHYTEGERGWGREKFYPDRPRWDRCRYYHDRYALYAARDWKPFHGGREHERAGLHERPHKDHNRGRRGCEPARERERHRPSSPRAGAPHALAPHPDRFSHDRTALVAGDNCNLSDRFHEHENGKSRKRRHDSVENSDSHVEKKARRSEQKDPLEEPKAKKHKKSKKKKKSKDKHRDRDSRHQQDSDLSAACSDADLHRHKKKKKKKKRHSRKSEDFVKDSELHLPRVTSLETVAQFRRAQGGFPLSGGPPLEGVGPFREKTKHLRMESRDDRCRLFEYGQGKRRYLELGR
Outline: (§1)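 HEK293T lysate (495 µg per sample, in Tris/CHAPS/IGEPAL buffer with protease inhibitors) was exposed in triplicate for 3 h to fragment at 200 µM or to vehicle, then to Biotin-Ahx-Ub-VS at 0.5 µM final for 1 h. Labelled DUBs were enriched on NeutrAvidin, digested with LysC and trypsin, and analysed by diaPASEF LC-MS/MS. Spectronaut label-free quantities were normalised to the global median, and values are average log2 ratios of fragment over vehicle from an unpaired t-test. Only proteins with ≥2 unique peptides were used.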

[2] = molecular target: USP46 (UniProt P62068)
Outline: as §1

[3] = molecular target: T2, USP47 (UniProt Q96K76)
T2 sequence (whole entry): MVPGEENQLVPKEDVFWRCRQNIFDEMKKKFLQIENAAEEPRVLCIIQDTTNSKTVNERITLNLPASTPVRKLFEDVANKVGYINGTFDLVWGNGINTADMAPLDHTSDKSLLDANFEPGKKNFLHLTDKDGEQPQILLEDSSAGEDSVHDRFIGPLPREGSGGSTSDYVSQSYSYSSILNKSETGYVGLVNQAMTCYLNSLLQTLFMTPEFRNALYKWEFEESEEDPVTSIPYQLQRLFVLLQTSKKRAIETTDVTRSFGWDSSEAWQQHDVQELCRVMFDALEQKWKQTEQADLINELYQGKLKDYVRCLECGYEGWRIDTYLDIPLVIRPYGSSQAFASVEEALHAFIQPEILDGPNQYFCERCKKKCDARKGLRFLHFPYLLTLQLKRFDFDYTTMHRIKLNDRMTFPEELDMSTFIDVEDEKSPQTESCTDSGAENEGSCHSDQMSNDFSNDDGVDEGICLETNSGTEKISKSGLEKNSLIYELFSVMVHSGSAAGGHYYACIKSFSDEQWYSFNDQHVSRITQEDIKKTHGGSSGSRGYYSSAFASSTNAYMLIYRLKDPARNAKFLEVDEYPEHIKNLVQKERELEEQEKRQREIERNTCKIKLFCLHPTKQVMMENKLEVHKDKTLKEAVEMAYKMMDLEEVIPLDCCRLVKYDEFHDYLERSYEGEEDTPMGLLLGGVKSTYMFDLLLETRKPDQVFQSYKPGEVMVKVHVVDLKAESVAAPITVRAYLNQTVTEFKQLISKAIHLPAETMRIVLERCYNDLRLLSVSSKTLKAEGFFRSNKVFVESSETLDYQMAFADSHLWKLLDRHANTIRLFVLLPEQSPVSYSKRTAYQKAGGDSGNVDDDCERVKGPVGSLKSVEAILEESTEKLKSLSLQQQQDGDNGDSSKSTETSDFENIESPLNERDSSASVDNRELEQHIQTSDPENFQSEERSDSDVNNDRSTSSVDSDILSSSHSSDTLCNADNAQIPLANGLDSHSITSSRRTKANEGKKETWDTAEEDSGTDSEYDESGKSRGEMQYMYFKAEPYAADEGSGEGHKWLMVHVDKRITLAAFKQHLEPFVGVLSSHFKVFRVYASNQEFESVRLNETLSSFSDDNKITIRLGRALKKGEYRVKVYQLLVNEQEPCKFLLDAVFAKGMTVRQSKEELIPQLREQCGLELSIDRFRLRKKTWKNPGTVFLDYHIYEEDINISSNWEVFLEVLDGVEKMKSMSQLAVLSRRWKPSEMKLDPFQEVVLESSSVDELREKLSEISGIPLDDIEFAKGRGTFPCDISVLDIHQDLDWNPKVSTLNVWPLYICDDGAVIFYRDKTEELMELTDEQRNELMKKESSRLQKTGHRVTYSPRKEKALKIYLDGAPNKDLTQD
Outline: as §1

[4] = molecular target: T3, USP48 (UniProt Q86UV5)
T3 sequence (whole entry): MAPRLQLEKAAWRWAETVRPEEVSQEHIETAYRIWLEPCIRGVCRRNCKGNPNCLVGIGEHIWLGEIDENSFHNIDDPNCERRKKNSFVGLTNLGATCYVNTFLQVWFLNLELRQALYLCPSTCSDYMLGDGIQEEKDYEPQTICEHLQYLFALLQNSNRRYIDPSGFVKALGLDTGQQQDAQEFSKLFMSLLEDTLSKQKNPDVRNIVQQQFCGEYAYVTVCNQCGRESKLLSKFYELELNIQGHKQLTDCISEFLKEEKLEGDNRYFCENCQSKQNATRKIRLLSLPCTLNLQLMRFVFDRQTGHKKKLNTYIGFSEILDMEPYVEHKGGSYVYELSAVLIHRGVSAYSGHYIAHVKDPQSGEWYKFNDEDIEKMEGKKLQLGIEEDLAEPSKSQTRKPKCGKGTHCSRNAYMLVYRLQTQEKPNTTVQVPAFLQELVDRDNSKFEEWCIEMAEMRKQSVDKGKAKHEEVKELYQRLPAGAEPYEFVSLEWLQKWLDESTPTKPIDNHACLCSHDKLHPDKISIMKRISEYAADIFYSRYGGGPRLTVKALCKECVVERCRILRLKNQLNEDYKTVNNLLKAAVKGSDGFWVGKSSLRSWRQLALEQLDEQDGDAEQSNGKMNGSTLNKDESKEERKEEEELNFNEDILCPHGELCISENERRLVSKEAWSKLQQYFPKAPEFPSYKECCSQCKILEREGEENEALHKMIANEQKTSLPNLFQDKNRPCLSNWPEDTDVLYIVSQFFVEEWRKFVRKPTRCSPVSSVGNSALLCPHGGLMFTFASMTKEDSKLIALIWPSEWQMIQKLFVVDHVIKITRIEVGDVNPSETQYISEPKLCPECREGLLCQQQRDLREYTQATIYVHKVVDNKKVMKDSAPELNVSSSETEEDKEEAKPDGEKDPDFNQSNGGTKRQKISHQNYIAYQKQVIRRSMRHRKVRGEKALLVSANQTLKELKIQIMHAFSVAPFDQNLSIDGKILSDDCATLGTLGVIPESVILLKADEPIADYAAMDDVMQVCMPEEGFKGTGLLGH
Outline: as §1

[5] = molecular target: T4, USP5 (UniProt P45974)
T4 sequence (whole entry): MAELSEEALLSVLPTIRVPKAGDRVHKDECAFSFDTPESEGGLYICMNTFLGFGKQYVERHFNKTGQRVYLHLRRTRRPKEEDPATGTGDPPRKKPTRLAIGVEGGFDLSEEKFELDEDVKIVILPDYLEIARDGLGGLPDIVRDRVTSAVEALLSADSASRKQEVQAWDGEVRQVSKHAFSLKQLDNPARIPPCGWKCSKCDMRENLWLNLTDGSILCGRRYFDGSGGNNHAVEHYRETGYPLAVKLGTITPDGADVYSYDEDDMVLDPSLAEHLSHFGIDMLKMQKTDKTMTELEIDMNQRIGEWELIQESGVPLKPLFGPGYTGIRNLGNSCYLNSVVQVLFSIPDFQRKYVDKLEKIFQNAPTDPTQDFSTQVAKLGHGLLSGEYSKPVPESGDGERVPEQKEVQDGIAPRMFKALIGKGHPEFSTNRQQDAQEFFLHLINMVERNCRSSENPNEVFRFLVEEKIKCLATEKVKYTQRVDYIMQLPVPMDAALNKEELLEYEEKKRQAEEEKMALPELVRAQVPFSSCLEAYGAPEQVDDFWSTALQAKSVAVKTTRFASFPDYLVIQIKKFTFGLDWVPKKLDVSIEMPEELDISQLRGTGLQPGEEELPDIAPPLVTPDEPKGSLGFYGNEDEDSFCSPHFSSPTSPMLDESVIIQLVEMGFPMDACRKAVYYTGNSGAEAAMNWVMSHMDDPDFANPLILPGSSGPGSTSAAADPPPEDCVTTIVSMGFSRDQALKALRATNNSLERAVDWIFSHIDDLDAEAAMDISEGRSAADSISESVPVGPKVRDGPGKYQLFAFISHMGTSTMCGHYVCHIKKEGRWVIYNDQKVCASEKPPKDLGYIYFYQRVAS
Outline: as §1

[6] = molecular target: USP54 (UniProt Q70EL1)
Outline: as §1

[7] = molecular target: USP7 (UniProt Q93009)
Outline: as §1

[8] = molecular target: T5, USP8 (UniProt P40818)
T5 sequence (whole entry): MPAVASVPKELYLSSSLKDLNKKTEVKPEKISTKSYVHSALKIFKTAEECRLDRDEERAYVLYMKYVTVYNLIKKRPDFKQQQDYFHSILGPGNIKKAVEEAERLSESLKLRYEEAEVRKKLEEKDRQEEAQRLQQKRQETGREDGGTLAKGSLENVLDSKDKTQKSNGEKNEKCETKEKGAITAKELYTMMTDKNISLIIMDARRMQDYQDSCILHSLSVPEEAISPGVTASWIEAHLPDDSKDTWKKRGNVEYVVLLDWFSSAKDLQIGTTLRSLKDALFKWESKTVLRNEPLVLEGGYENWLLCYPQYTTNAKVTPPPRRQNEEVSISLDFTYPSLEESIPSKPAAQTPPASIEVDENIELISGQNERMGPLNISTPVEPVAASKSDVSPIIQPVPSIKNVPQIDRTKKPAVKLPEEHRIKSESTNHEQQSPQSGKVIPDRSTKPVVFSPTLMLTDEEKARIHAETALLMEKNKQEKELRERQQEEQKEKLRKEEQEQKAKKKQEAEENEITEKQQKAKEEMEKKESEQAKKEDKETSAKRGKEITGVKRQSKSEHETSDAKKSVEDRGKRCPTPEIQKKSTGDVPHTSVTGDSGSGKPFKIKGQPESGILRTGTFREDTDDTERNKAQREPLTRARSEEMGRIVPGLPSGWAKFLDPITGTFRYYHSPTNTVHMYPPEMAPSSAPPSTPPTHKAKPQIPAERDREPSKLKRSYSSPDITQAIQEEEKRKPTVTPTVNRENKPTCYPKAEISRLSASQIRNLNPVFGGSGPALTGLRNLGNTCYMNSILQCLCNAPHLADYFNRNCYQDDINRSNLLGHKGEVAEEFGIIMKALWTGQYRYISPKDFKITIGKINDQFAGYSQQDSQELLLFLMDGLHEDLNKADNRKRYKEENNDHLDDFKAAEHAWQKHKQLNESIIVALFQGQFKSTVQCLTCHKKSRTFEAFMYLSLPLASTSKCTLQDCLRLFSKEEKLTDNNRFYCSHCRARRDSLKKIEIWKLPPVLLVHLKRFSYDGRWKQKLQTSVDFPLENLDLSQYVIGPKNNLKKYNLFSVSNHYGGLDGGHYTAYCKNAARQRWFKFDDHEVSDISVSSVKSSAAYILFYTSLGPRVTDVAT
Outline: as §1

[9] = molecular target: USP9X (UniProt Q93008)
Outline: as §1

[10] = molecular target: UniProt O00487
Outline: as §1

Measured: log2 ratio of Biotin-Ahx-Ub-VS probe labelling

USP46, sequence (P62068 whole entry): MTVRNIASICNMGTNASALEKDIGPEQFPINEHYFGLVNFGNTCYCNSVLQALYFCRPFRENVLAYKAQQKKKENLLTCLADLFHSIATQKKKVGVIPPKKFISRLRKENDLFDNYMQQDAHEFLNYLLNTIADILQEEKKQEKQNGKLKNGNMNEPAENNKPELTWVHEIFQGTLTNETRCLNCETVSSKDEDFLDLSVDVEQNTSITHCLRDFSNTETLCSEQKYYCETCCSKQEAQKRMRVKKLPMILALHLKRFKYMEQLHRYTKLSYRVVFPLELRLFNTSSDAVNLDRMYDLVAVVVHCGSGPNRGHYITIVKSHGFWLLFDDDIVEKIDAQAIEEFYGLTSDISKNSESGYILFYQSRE
USP9X, sequence (Q93008 whole entry): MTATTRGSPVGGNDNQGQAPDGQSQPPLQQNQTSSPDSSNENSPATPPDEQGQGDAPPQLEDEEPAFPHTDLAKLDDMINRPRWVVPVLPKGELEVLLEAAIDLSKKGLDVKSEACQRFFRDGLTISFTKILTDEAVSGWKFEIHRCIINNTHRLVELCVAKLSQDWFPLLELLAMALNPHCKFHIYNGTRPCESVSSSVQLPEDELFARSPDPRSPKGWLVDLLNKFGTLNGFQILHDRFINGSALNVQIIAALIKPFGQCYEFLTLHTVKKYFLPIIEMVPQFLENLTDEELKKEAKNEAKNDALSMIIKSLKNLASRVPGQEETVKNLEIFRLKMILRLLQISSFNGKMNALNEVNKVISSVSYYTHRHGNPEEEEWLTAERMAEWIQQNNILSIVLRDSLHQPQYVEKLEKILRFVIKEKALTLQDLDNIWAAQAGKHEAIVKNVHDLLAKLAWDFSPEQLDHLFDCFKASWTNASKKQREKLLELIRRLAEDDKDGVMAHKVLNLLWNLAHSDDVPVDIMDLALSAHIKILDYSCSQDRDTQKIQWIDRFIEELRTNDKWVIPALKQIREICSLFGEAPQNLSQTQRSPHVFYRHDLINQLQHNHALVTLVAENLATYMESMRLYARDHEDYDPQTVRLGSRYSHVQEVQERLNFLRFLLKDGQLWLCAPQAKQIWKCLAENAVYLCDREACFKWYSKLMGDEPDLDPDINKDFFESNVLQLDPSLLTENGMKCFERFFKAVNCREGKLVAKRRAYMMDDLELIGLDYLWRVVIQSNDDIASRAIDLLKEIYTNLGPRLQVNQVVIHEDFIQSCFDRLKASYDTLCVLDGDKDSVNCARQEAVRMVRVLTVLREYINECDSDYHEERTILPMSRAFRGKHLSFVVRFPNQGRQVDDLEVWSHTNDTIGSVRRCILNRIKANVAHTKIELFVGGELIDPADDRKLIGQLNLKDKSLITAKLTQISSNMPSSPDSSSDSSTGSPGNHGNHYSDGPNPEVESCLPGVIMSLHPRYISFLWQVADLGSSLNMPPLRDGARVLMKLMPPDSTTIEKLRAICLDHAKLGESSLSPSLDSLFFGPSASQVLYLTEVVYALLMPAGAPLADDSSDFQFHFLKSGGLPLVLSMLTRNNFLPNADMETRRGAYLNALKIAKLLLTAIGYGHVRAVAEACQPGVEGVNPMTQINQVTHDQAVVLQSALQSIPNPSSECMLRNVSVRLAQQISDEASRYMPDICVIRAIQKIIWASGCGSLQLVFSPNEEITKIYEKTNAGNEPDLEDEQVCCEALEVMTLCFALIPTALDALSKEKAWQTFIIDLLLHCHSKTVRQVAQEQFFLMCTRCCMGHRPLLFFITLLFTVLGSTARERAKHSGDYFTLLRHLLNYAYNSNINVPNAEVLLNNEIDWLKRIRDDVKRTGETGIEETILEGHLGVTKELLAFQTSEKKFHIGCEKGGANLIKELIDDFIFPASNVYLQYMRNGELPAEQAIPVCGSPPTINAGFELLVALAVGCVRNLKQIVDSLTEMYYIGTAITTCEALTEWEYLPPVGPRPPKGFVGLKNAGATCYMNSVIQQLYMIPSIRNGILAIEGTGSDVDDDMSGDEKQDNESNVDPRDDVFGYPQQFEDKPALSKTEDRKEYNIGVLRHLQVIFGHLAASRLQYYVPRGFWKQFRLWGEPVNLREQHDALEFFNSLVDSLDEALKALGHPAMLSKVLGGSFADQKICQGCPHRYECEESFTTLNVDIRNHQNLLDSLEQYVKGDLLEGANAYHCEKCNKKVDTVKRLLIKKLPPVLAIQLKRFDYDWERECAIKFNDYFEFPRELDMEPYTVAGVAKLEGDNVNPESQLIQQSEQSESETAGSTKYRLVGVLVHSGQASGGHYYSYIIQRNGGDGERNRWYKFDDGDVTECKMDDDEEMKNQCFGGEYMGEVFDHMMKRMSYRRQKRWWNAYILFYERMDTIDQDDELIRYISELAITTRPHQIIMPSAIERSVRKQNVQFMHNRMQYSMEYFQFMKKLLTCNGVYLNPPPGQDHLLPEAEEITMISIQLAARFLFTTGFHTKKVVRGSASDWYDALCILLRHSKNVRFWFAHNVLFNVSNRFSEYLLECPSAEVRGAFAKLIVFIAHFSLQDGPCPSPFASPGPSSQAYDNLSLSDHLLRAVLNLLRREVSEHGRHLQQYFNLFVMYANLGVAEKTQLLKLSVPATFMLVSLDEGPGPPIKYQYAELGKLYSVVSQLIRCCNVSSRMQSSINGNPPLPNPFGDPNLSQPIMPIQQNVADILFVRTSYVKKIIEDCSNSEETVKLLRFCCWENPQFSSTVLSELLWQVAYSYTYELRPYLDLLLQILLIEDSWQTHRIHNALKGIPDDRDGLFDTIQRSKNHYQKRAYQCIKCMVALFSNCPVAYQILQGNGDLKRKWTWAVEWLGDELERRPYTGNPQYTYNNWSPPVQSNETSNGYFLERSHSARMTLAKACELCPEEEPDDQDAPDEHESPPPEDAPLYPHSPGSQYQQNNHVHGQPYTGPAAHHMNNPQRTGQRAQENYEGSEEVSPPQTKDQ
UniProt O00487, sequence (O00487 whole entry): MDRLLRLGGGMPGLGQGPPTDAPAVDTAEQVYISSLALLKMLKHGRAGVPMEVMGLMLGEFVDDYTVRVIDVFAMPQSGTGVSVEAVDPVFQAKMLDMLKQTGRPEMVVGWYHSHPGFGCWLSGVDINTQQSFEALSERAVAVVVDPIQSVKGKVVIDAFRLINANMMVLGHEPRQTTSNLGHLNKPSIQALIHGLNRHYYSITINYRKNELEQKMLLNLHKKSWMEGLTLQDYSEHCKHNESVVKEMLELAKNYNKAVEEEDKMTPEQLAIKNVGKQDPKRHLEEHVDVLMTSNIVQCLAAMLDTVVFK
USP7, sequence (Q93009 whole entry, looked up): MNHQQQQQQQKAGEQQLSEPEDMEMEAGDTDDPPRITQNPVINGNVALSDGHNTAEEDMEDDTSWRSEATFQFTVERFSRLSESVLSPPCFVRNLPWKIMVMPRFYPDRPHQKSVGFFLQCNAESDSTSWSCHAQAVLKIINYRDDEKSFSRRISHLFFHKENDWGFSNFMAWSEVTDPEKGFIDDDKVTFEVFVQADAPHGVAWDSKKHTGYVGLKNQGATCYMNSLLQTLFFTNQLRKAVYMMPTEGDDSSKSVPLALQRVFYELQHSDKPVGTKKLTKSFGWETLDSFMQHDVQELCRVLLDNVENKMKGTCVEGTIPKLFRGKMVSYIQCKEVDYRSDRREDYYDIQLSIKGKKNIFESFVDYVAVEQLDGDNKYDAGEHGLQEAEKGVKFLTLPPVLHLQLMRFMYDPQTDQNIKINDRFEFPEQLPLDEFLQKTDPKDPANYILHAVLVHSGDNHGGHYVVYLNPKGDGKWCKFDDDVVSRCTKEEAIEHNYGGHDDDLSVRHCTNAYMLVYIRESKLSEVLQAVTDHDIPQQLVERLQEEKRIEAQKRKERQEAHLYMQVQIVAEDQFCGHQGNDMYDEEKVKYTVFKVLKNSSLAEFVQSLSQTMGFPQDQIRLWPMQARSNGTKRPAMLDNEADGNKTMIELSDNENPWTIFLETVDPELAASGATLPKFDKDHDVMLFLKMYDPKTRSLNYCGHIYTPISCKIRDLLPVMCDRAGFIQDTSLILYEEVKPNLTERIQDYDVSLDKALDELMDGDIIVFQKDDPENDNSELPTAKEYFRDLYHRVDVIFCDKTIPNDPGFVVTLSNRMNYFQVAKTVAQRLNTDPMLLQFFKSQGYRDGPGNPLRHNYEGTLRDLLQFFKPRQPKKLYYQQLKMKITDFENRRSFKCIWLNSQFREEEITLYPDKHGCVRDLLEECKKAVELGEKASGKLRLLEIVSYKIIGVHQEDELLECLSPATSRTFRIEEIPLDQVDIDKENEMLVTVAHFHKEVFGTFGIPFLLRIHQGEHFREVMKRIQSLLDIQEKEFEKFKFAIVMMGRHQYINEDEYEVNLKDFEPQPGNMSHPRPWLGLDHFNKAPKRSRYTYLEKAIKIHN

CCN1C(=O)C2CN(C(=O)CCl)CCN2C1=O (stereo not given)
inactive: [1] 0.369 | [2] -0.0317 | [3] 0.124 | [4] -0.1 | [5] 0.0692 | [6] -0.191 | [7] -0.307 | [8] 0.0104 | [9] -0.106 | [10] 0.00662
